Screening data (PubChem)
Sm TGR inh = inhibitors of Schistosoma mansoni thioredoxin glutathione reductase; Q962Y6; Potency, µM (top dose mostly 114 µM), for inactives: top-dose activity change, negative = inhibition, actives largely listed as inhibitors; 3% of 360,000 active; purified TGR, DTNB reduction, TNB absorbance 405 nm; further: potency means the concentration at half of the fitted maximal effect; nearly all actives have a fitted effect of over 60% in size
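Kinetic colorimetric format: TGR-catalysed, NADPH-driven DTNB reduction monitored via TNB absorbance. Enzyme dispensed at 20 nM; compound exposure 15 min at room temperature before reaction start.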
Giardia FBPA inh = Giardia lamblia aldolase inhibition; A8B2U2; purified Giardia FBPA; Potency, µM (series often up to 59.6 µM), for the others: at the highest dose activity, negative = inhibition, usual class: inhibitors; 0.71% of 290,000 active; further: potency means the concentration at half of the fitted maximal effect; nearly all actives have a fitted effect of over 55% in size
Target sequence (A8B2U2 whole entry, looked up): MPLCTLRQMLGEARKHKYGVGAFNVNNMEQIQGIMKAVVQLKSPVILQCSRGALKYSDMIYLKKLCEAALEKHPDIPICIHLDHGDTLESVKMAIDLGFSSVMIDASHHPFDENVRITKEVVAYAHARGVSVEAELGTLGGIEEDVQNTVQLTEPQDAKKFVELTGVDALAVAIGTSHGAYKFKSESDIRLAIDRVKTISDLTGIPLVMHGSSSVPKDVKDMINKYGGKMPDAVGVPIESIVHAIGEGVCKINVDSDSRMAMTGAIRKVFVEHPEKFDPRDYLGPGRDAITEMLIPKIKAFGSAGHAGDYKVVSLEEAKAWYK
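40 nM FBPA preincubated 10 min at RT with compound (up to 57.5 uM final), then substrate plus GAPDH/TPI/NAD/arsenate coupling and diaphorase/resazurin added. Fluorescence read after 20 min at RT, 525/598 nm.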
Pf growth 96h = P. falciparum growth inhibition at 96 hours | P. falciparum luciferase reporter growth, 96 h | Potency, µM (doses to about 28.7 µM), inactives show at the highest dose activity change, negative = inhibition, actives largely listed as inhibitors | 6.9% of 320,000 active | AID 504834; further: potency means the concentration at half of the fitted maximal effect
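Two-generation exposure (96 h) targets delayed-death phenotype. Reporter parasites carrying integrated firefly luciferase, in red cells at 2% hematocrit and 0.05% parasitemia final, kept at 37 C, 5% CO2; luminescence loss indicates inhibition.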
HCMV antiviral = blocks human cytomegalovirus replication. HFF cells, HCMV-luciferase reporter, 72 h; hits give low values. activity change, negative = inhibition, % at 57.5 µM. 4.5% of 410,000 active; in the data active means activity change below about -60%; inconclusive means no clear call, values can overlap the other calls; inactive means above about -39%
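HFF cells seeded 16 h at 37C, treated with compounds, infected with luciferase-reporter HCMV at MOI 1 PFU/cell; luciferase read at 72 h post infection, normalized to buffer-only and Salinomycin controls.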
Pf growth 48h = P. falciparum growth inhibition at 48 hours (one generation). AID 504832. 5.9% of 310,000 active. P. falciparum luciferase growth in erythrocytes, 48 h. Potency, µM (highest dose often 28.7 µM), for inactives: at the top dose activity change, negative = inhibition, usual class: inhibitors; further: potency means the concentration at half of the fitted maximal effect
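Read-out is firefly luciferase luminescence from an integrated reporter in P. falciparum, so falling signal marks reduced parasite growth. Infected erythrocytes were at 2% hematocrit and 0.1% parasitemia (final) in Albumax-supplemented RPMI 1640.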
The depositor's hits bear a star; [ ] = another dose, or the depositor's remark. An excerpt weighted towards active compounds, which were near 14% of everything screened. Unless noted, the call rests on the fitted dose curve; in most records, active means well fitted curve in the direction sought with a large enough effect; inconclusive means small, poorly fitted or top-dose-only effect, or another doubt; inactive means no such curve, though single readings can be large; an effect the other way counts as inactive or inconclusive. On the % scale 0 is the no-effect control and ±100 the full control effect.

How did Cc1cnc(CNc2ncnc3ccc(-c4ccccc4C(F)(F)F)cc23)cn1 do in these assays?
Giardia FBPA inh: 1.4%

What do the screens show for `COc1ccc(-n2c(COc3ccc(C)cc3)n[nH]c2=S)cc1`?
Sm TGR inh: 0.0%; Giardia FBPA inh: inconclusive; Pf growth 96h: 0.465µM*; HCMV antiviral: -18.5; Pf growth 48h: -10.6%

How did CC(C)NC(=S)N/N=C/c1ccc(N2CCOCC2)cc1 do in these assays?
Sm TGR inh: -21.1%; Giardia FBPA inh: -4.0%; Pf growth 96h: 55.4%; HCMV antiviral: -0.8; Pf growth 48h: 18.7%

Results for O=C(COc1ccc(S(=O)(=O)N2CCOCC2)cc1)Nc1ccc(Cl)c(C(F)(F)F)c1 ?
Sm TGR inh: -1.1%; Giardia FBPA inh: -1.2%; Pf growth 96h: -4.4%; HCMV antiviral: -30.8; Pf growth 48h: 9.28µM*

Results for CC(C)N1C(=O)c2ccccc2NC(=O)C1C(=O)NC1CC1 (centres undefined) ?
HCMV antiviral: 53.6

Results for NC(c1ccc(F)c(F)c1)c1nc(-c2ccc3ccccc3c2)cs1 (centres undefined) ?
HCMV antiviral: -82.2*

Results for COc1cccc(C2=NOC(C(=O)NCCN3CCOCC3)C2)c1 (centres undefined) ?
Sm TGR inh: -21.9%; Giardia FBPA inh: 3.5%; Pf growth 96h: 8.28µM*; HCMV antiviral: -17.7; Pf growth 48h: inconclusive

What do the screens show for `Cc1cc(S(=O)(=O)Nc2ccc(C(=O)NCC(c3ccco3)N3CCCCC3)cc2)ccc1F` (centres undefined)?
Sm TGR inh: -5.8%; Pf growth 96h: inconclusive; HCMV antiviral: -27.1; Pf growth 48h: inconclusive

What do the screens show for `CC(C)(C)OC(=O)N1CCC[C@H]1C(=O)N/N=C/c1ccc2nccnc2c1`?
Sm TGR inh: 2.5%; Giardia FBPA inh: 6.2%; Pf growth 96h: -30.7%; HCMV antiviral: 3.0; Pf growth 48h: inconclusive

How did COc1cccc(Nc2ncc3nc(C)c(=O)n(C[C@H]4CCCO4)c3n2)c1 do in these assays?
Giardia FBPA inh: 0.9%

How did COc1cc(C(=O)c2c(C)c(CCC#N)n3ccccc23)cc(OC)c1OC do in these assays?
Sm TGR inh: -24.8%; Giardia FBPA inh: -8.3%; Pf growth 96h: -18.7%; HCMV antiviral: inconclusive; Pf growth 48h: 9.28µM*

What do the screens show for `Cc1csc(NC(=O)CSc2ccc([N+](=O)[O-])cn2)n1`?
Sm TGR inh: -27.8%; Giardia FBPA inh: -19.9%; Pf growth 96h: 11.7µM*; HCMV antiviral: -2.9; Pf growth 48h: -33.4%

What do the screens show for `COc1ccccc1/C=N/NC(=O)c1ccc(NC(=O)c2ccccc2Br)cc1`?
Sm TGR inh: 0.1%; Giardia FBPA inh: -0.1%; Pf growth 96h: 9.7%; HCMV antiviral: -65.9*; Pf growth 48h: 5.9%

How did Cc1ccc(N(CC(=O)NC2CCCCC2)C(=O)c2ccc(C)s2)cc1 do in these assays?
Sm TGR inh: 4.9%; Giardia FBPA inh: 9.2%; Pf growth 96h: inconclusive; HCMV antiviral: -62.9*; Pf growth 48h: -19.4%

Results for CCOC(=O)C1=C(C)n2c(s/c(=C/c3cccc([N+](=O)[O-])c3)c2=O)=NC1c1ccc(O)c(OC)c1 (centres undefined) ?
Sm TGR inh: 2.5%; Giardia FBPA inh: 0.1%; HCMV antiviral: -3.2; Pf growth 48h: 2.94µM*

Results for CN(N=O)C(=O)N[C@@H]1[C@@H](O)[C@H](O)[C@@H](CO)O[C@@H]1O ?
HCMV antiviral: -10.3

What do the screens show for `Cc1cc(C(=O)N/N=C/c2cc([N+](=O)[O-])ccc2O)c2ccccc2n1`?
Sm TGR inh: -0.6%; Giardia FBPA inh: inconclusive; Pf growth 96h: inconclusive; HCMV antiviral: 89.8; Pf growth 48h: 9.28µM*

How did Cc1oc(CN2CCOCC2)cc1C(=O)O do in these assays?
Sm TGR inh: 0.8%; Giardia FBPA inh: 1.5%; Pf growth 96h: 17.0%; HCMV antiviral: -33.8; Pf growth 48h: -0.3%

Results for CCN(C[C@H]1N[C@@](C)(C(=O)OC)[C@H]2C(=O)N(C)C(=O)[C@@H]12)C(=O)COc1ccccc1 ?
HCMV antiviral: -21.2

What do the screens show for `CCC(C)(NC(=O)c1ccc2c(c1)OCO2)C(=O)NC1CCCCC1` (centres undefined)?
Sm TGR inh: -3.1%; Giardia FBPA inh: 4.5%; Pf growth 96h: -22.7%; HCMV antiviral: -17.8; Pf growth 48h: -0.4%

Results for Cc1sc2ncnc(N3CCC(C(=O)NNC(=O)COc4ccccc4F)CC3)c2c1C ?
Sm TGR inh: -7.2%; Pf growth 96h: inconclusive; HCMV antiviral: -10.1; Pf growth 48h: inconclusive

What do the screens show for `O=C(CN1CCN(S(=O)(=O)c2ccccc2)CC1)Nc1ccc([N+](=O)[O-])cc1`?
Sm TGR inh: -4.1%; Giardia FBPA inh: -18.7%; Pf growth 96h: inconclusive; HCMV antiviral: -68.5*; Pf growth 48h: inconclusive

What do the screens show for `Cc1ccc(C)c(OCc2nc3ccc(S(=O)(=O)Nc4c(C)n(C)n(-c5ccccc5)c4=O)cc3[nH]2)c1`?
Sm TGR inh: 8.1%; Giardia FBPA inh: 15.2%; Pf growth 96h: 5.22µM*; HCMV antiviral: -25.5; Pf growth 48h: 11.7µM*

Results for Cc1cccc(NC(=O)CNC(=O)Cc2ccc(S(=O)(=O)N3CCOCC3)s2)c1C ?
Sm TGR inh: -21.7%; Pf growth 96h: -0.5%; HCMV antiviral: -103.8*; Pf growth 48h: inconclusive

What do the screens show for `CC(=O)N1CCCC(c2cc(C(=O)Nc3ccccc3)no2)C1` (centres undefined)?
HCMV antiviral: -72.9*

How did Cc1ccccc1NC(=O)CSc1nnc(COc2ccc(Cl)cc2)o1 do in these assays?
Sm TGR inh: -16.5%; HCMV antiviral: -1.8

Results for O=C(CCc1nnc(CCCc2ccccc2)o1)NCCc1ccco1 ?
Sm TGR inh: -20.6%; Giardia FBPA inh: 0.7%; Pf growth 96h: 9.28µM*; HCMV antiviral: -19.3; Pf growth 48h: 20.8%

What do the screens show for `COCCNc1nc(Oc2ccc(NC(C)=O)cc2)c2sc(-c3ccccc3)cc2n1`?
HCMV antiviral: -16.4

What do the screens show for `O=C(O)CCc1ccc(-c2ccc(Br)cc2)n1-c1ccc(O)cc1`?
Sm TGR inh: 28.2µM*; Giardia FBPA inh: 11.2%; Pf growth 96h: inconclusive; HCMV antiviral: -3.2; Pf growth 48h: 29.3%

What do the screens show for `Cn1nnnc1Sc1ncnc2scc(-c3ccccc3Cl)c12`?
Sm TGR inh: 3.8%; Pf growth 96h: 1.65µM*; HCMV antiviral: -73.2*; Pf growth 48h: 11.7µM*

What do the screens show for `COc1ccc2[nH]c(=O)c(CN(CCO)S(=O)(=O)c3c(C)ccc4nsnc34)cc2c1`?
Sm TGR inh: 21.7%; Giardia FBPA inh: -3.4%; HCMV antiviral: -3.4; Pf growth 48h: 5.2%
